Bioassay records as filed in PubChem.
TbPYK inhibitor: inhibitors of Trypanosoma brucei pyruvate kinase; TbPYK enzyme, Kinase-Glo Plus ATP luminescence, 45 min; Potency, µM (highest dose often 76.8 µM), actives largely listed as inhibitors; 410,000 compounds, 0.12% hits; further: nearly all actives have a fitted effect of over 50% in size
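In this concentration-response screen, enzyme-free wells defined baseline while DMSO plates tracked drift. Each reaction combined TbPYK, substrate, compound and 130 uM ADP for 45 min at room temperature. Kinase-Glo Plus luminescence gave the signal.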
RE007 growth inh: less growth of the S. pombe RE007 Vpr strain. Potency, µM (doses to about 92.2 µM), most hits filed as inhibitors. 360,000 compounds, 0.21% hits. S. pombe RE007 Vpr strain, BacTiter-Glo ATP luminescence, 24 h; active means well fitted falling curve with a large enough effect; inconclusive means small, poorly fitted or top-dose-only effect; inactive means no such curve, though single readings can be large or run the other way; further: nearly all actives have a fitted effect of over 50% in size
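Fission yeast RE007 carrying one integrated HIV-1 vpr copy, seeded at OD 0.01 in PMG+AL medium with 23 nL pinned compound. Grown 24 h at 30 degrees; viability read by BacTiter-Glo luminescence after 5 min.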
AMA1 RON2 block: AMA1-RON2 (P. falciparum) interaction inhibition; AlphaScreen AMA1-biotinylated RON2 peptide binding; Potency, µM (series often up to 58.2 µM), actives largely listed as inhibitors; 360,000 compounds, 0.2% hits; AID 720542; further: nearly all actives have a fitted effect of over 45% in size
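AMA1 (3D7) with his tag at 25 nM final met compounds first, then biotinylated RON2 peptide at 25 nM; detection used donor plus acceptor beads, 10 µg/mL apiece, read by AlphaScreen after 30 min at room temperature.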
VACV Venus inh: inhibitors of vaccinia virus (Venus reporter); 330,000 compounds, 0.46% hits; Vaccinia virus Venus reporter expression, fluorescence; Potency, µM (top dose mostly 36.5 µM), usual class: inhibitors; calls by dose curve; tested in A549 cells; further: nearly all actives have a fitted effect of over 30% in size
LmPK inh: blocks Leishmania mexicana pyruvate kinase activity; 290,000 compounds, 0.37% hits; Potency, µM (top dose mostly 57.5 µM), most hits filed as inhibitors; purified LmPK, Kinase-Glo ATP luminescence, 1 h; Q27686
Target sequence (Q27686 whole entry, looked up): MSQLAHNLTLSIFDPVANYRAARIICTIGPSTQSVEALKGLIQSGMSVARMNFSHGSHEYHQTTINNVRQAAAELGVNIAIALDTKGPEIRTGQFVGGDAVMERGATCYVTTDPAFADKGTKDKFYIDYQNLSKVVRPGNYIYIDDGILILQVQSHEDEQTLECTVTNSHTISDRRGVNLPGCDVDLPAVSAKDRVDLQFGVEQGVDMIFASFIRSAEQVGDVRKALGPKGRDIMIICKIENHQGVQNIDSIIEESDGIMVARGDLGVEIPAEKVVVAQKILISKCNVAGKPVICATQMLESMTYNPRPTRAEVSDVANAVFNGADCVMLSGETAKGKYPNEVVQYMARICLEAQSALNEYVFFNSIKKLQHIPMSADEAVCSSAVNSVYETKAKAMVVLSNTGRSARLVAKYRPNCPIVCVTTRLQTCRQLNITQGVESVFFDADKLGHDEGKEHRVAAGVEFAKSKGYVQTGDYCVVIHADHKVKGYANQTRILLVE
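ATP generated from ADP (0.1 mM) and PEP (0.5 mM) by 0.1 nM LmPK over 1 h at room temperature (pH 7.2 imidazole buffer) was detected by coupled luciferase luminescence. Values were normalized to uninhibited and no-enzyme wells.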
Vaccinia mCherry: vaccinia inhibition (mCherry reporter). Vaccinia virus mCherry reporter infection, fluorescence. Potency, µM (doses to about 36.5 µM), most hits filed as inhibitors. 310,000 compounds, 0.63% hits; calls by dose curve; tested in A549 cells; further: nearly all actives have a fitted effect of over 35% in size
A number is an active result; [ ] = dose if it differs, or a comment. In the library only some 1.3% were active in any assay of this set; here they are far more common. Unless noted, the call rests on the fitted dose curve; in most records, active means well fitted curve in the direction sought with a large enough effect; inconclusive means small, poorly fitted or top-dose-only effect, or another doubt; inactive means no such curve, though single readings can be large; an effect the other way counts as inactive or inconclusive.

Screening CCN(c1ccc(NC(=O)COC(=O)/C=C/c2cccs2)cc1)C(C)C returned TbPYK inhibitor inactive, RE007 growth inh inconclusive, AMA1 RON2 block 18µM, VACV Venus inh inactive, LmPK inh inactive and Vaccinia mCherry inactive.
CCn1c(-c2cccc(OC)c2)nc2cc(NC(C)=O)cc(C(=O)N3CCCC(C(C)=O)C3)c21 (centres undefined) was read as VACV Venus inh inactive and Vaccinia mCherry inactive.
COc1cccc(C(=O)NCC2Cc3c(F)ccc(-c4ncccn4)c3O2)c1OC (centres undefined) was read as VACV Venus inh inconclusive and Vaccinia mCherry inactive.
For COc1cc2nc(CN(CCO)C3CS(=O)(=O)CC3O)nc(N3CCCCC3)c2cc1OC (centres undefined) the results were VACV Venus inh inactive and Vaccinia mCherry inactive.
CN1CCN(S(=O)(=O)c2ccc(Sc3nnc(-c4cccs4)n3-c3ccccc3)nc2)CC1 was read as TbPYK inhibitor inactive, RE007 growth inh inactive, AMA1 RON2 block inactive, VACV Venus inh inconclusive, LmPK inh inactive and Vaccinia mCherry 10µM.
Screening O[C@@H]1C[C@H](c2ccc(Cl)cc2)N(CC2CCCCC2)C[C@H]1n1cc(C2CC2)nn1 returned TbPYK inhibitor inactive, RE007 growth inh inactive, AMA1 RON2 block inactive, VACV Venus inh inactive and Vaccinia mCherry inactive.
`CCOC(=O)N1CCN(Cc2ccc3c(c2)CN(C(=O)c2sc(C)nc2C)CCO3)CC1` gave VACV Venus inh inactive and Vaccinia mCherry inactive.
CCc1nnc2c(N3CCN(c4cccc(C)c4)C(C)C3)nc3ccccc3n12 (centres undefined) was read as TbPYK inhibitor inactive[15.4 µM], VACV Venus inh inactive and Vaccinia mCherry inactive.
CN(C)CCNC(=O)c1cccc2nc3c(ccc4ccccc43)nc12 was read as TbPYK inhibitor inactive, RE007 growth inh inactive, AMA1 RON2 block inactive, VACV Venus inh 11µM and Vaccinia mCherry inconclusive.
For COc1ccc(-c2nnc(SCC(=O)c3ccc(C)o3)o2)cc1 the results were TbPYK inhibitor inactive, RE007 growth inh inactive, AMA1 RON2 block inactive, VACV Venus inh inconclusive, LmPK inh inactive and Vaccinia mCherry 28µM.
`Cc1ccc2nc(SCC(=O)N3CCC4(CC3)CC4C(=O)Nc3ccc(F)c(F)c3)[nH]c2c1` (centres undefined) gave VACV Venus inh inactive and Vaccinia mCherry inactive.
For CCCCc1c(-c2cccc(Cl)c2)ncn1CCc1ccccc1OC the results were TbPYK inhibitor inactive, RE007 growth inh 45µM, AMA1 RON2 block inactive, VACV Venus inh inactive and Vaccinia mCherry inactive.
Cc1csc(NC(=O)c2ccoc2C)n1 was read as TbPYK inhibitor inconclusive, RE007 growth inh inconclusive, AMA1 RON2 block inactive and LmPK inh 16µM.
Screening Cc1oc(-c2ccccc2NC(=O)c2ccccn2)nc1CNC(=O)c1cccc(C#CC(C)(C)O)c1 returned VACV Venus inh inactive and Vaccinia mCherry inactive.
`COc1cc(OC)cc(C(=O)NCC2Cc3cccc(-c4nc(C)cnc4C)c3O2)c1` (centres undefined) gave VACV Venus inh inactive and Vaccinia mCherry inactive.
COc1ccc(OC)c(/C=N/n2c(-c3n[nH]c4c3CCC4)n[nH]c2=S)c1 was read as TbPYK inhibitor 3.5µM, RE007 growth inh inactive, AMA1 RON2 block inactive, VACV Venus inh inactive, LmPK inh inactive and Vaccinia mCherry inactive.
O=C(/C=C/c1ccc2c(c1)OCO2)Nc1cccnc1 was read as TbPYK inhibitor inactive, RE007 growth inh inactive, AMA1 RON2 block inactive, VACV Venus inh inactive, LmPK inh 22µM and Vaccinia mCherry inactive.
COc1ccc(OCC(=O)Nc2ccc(C(=O)OCc3cc(=O)n4nc(C)sc4n3)cc2)cc1 was read as TbPYK inhibitor inactive, VACV Venus inh inactive and Vaccinia mCherry inactive.
Screening CC(=O)Nc1ccc2sn(-c3ccccc3)c(=O)c2c1 returned TbPYK inhibitor inconclusive, RE007 growth inh inactive, AMA1 RON2 block inactive, VACV Venus inh inactive and Vaccinia mCherry inactive.
Screening CC(=O)NC1C(=O)N(CCN2CCOCC2)c2ccc(C)cc21 (centres undefined) returned TbPYK inhibitor inconclusive, AMA1 RON2 block 32µM, VACV Venus inh inactive, LmPK inh inactive and Vaccinia mCherry inactive.
`COc1cccc(-n2c(-c3ccc4[nH]c(C)c(C)c4c3)n[nH]c2=S)c1` gave TbPYK inhibitor 7.9µM, RE007 growth inh inactive, AMA1 RON2 block inactive, VACV Venus inh inactive, LmPK inh inactive and Vaccinia mCherry inactive.
`CCN1C(=O)/C(=c2\o/c(=C3\C=Cc4ccccc4N3CC)c(=O)n2CC)SC1=S` gave TbPYK inhibitor inactive, RE007 growth inh inactive, AMA1 RON2 block inactive, VACV Venus inh inactive, LmPK inh inactive and Vaccinia mCherry inactive.
Screening Cc1sc2ccc3sccc3c2[n+]1C returned TbPYK inhibitor 8.9µM, RE007 growth inh inactive, AMA1 RON2 block inactive, VACV Venus inh inactive, LmPK inh inactive and Vaccinia mCherry inactive.
Screening CC1Cc2ccccc2N1C(=O)CNCCCN(C)C (centres undefined) returned TbPYK inhibitor inactive, RE007 growth inh inactive, AMA1 RON2 block inactive, VACV Venus inh inactive and LmPK inh inactive.
For O=C(Nc1nc(-c2ccccn2)cs1)c1ccc2c(c1)OCCO2 the results were TbPYK inhibitor inactive, RE007 growth inh inactive, AMA1 RON2 block inactive, VACV Venus inh inconclusive, LmPK inh inactive and Vaccinia mCherry 11µM.
`c1ccc(-c2cnc(-c3ccccn3)nn2)cc1` gave TbPYK inhibitor inactive, RE007 growth inh inconclusive, AMA1 RON2 block inconclusive, VACV Venus inh inactive and Vaccinia mCherry inactive.
For Cc1ccc(NCC(=O)c2ccc([N+](=O)[O-])cc2)cc1 the results were TbPYK inhibitor inactive, RE007 growth inh inactive, AMA1 RON2 block inactive, VACV Venus inh inactive, LmPK inh inactive and Vaccinia mCherry inactive.
Screening COc1cc(CN2CCc3nnc(C(NS(C)(=O)=O)C(C)C)n3CC2)ccc1F (centres undefined) returned VACV Venus inh inactive and Vaccinia mCherry inactive.
O=C(NCC1(N2CCOCC2)CCCCCC1)c1cnn(-c2nccc(-c3ccco3)n2)c1C1CC1 was read as VACV Venus inh inactive and Vaccinia mCherry inactive.
Screening COc1cccc(CN2CCCC(c3nc(-c4ccncc4)ncc3-c3ccccc3)C2)c1O (centres undefined) returned VACV Venus inh inactive and Vaccinia mCherry inactive.
`N#CSCC(=O)c1cccc2ccccc12` gave TbPYK inhibitor inactive, RE007 growth inh inconclusive, AMA1 RON2 block inactive, VACV Venus inh inactive, LmPK inh inactive and Vaccinia mCherry inactive.
Screening COc1cc2c(NC3CCN(C)CC3)nc(N3CCCN(C)CC3)nc2cc1OCCCN1CCOCC1 returned VACV Venus inh 8.91µM and Vaccinia mCherry inconclusive.
`O=C(Nc1ccccn1)c1ccc2c(c1)OCO2` gave TbPYK inhibitor inactive, RE007 growth inh inactive, AMA1 RON2 block inactive, VACV Venus inh inactive, LmPK inh 14µM and Vaccinia mCherry inactive.
CCOc1ccc(N=c2cc(-c3ccc(OC)cc3)oc3ccccc23)cc1 was read as TbPYK inhibitor inactive, RE007 growth inh inactive, AMA1 RON2 block 14µM, VACV Venus inh inactive, LmPK inh inactive and Vaccinia mCherry inactive.
For COc1ccccc1Nc1cc(C)nc2c(C)ccc([N+](=O)[O-])c12 the results were TbPYK inhibitor inactive, RE007 growth inh inactive, AMA1 RON2 block 3.16µM, VACV Venus inh inactive, LmPK inh inactive and Vaccinia mCherry inactive.
